High-throughput results (PubChem)
PG9 Ab binder: small molecules binding HIV-1 gp120 antibody PG9 | TR-FRET gp120-PG9 antibody binding | inhibition, % at 6.7 µM | 0.43% of 360,000 active | AID 624416; in the data active = inhibition above about 8.5%
PP1 counter: counter-screen for PP5 inhibitors: inhibitors of human PP1-alpha; P62136; purified PP1alpha, OMFP fluorescence; inhibition, % at 6.7 µM; 0.9% of 320,000 active; AID 2235;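 active = inhibition above the mean inhibition of all tested compounds plus 3 SD, computed separately for each screening campaign, cut at about 15% in these data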
JMJD2C inh: human JMJD2C demethylase inhibition; GST-JMJD2C(1-420) H3K9me3 demethylation, DELFIA europium; 0.069% of 330,000 active; Q9H3R0; inhibition, % at 2.35 µM;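 active = more than half of a compound's replicate wells show inhibition beyond 50%, single wells judged on their own value; inconclusive = some, but no more than half, of replicates pass 50% inhibition; inactive = no replicate passes 50% inhibition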;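 also: signal counts dimethyl H3K9 product captured on neutravidin plate; 0% = median of DMSO wells and 100% = 0.3 times that DMSO median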
Rev-erbA mod: modulates human Rev-erb alpha binding to DNA | Rev-erbα–FITC-DNA binding, fluorescence polarization, 90 min | activity, % at 10 µM | 0.79% of 370,000 active;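 active = activity above about 14%, limit read from the data; passing the limit was not always enough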;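 also: 0% = DMSO wells with 35 nM protein and 100% = DMSO wells with 750 nM protein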
Target sequence (P20393 whole entry, looked up): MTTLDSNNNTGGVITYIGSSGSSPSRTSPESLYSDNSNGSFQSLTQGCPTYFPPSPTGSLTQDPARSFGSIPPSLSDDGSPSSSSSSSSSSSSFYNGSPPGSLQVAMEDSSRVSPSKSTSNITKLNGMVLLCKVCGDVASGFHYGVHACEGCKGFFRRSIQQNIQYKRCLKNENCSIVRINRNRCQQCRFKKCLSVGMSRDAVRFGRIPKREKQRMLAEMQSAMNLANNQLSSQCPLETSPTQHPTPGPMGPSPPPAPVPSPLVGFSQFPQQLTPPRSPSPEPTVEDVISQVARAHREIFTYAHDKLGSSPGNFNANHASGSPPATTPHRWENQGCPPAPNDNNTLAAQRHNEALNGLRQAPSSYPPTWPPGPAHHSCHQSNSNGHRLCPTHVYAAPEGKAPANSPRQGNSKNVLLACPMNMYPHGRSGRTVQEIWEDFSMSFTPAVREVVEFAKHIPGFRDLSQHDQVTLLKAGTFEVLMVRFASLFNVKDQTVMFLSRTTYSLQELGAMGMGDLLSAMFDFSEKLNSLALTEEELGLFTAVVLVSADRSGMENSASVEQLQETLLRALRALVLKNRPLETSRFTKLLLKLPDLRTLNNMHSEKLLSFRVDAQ
proKLK7 act: activators of human kallikrein-7 zymogen; P49862; purified proKLK7, EDANS-DABCYL substrate fluorescence; 100% is mature enzyme control, 0% vehicle; activation, % at 7 µM; 0.9% of 370,000 active; AID 652039;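 active = activation above the mean of all tested compounds plus 3 SD, computed per campaign excluding outliers beyond control limits, cut at about 13% in these data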
PP5 primary: inhibitors of human protein phosphatase 5 (PP5). P53041. purified PP5c, OMFP substrate fluorescence. inhibition, % at 6.7 µM. 0.18% of 320,000 active;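 active = inhibition above the campaign's mean inhibition across all tested compounds plus 3 SD, cut at about 9.5% in these data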;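 also: 0% = DMSO only and 100% = 100 µM cantharidin control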
PP1 inh confirm: confirmation of human PP1 phosphatase inhibitors; shares compounds with PP1 counter; purified PP1alpha, OMFP substrate fluorescence; inhibition, % at 6.7 µM; 52% of 1,900 active; AID 2358;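 active = mean PP1 inhibition above a set limit taken from the earlier primary screen, cut at about 15% in these data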
PP5 counter: inhibits human PP5 phosphatase in PP1 counter-screen; inhibition, % at 6.7 µM; shares compounds with PP1 counter; purified PP5c, OMFP fluorescence; AID 2360; 4% of 1,900 active;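 active = mean PP5 inhibition over triplicate wells above about 9.5% taken from the earlier PP1 screen, limit read from the data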
* hit, by the source's call; ? = inconclusive; . = no result given. Compounds with a hit are over-represented: about 2.8% of the library has one in this group of screens.

SMILES	PG9 Ab binder	PP1 counter	JMJD2C inh	Rev-erbA mod	proKLK7 act	PP5 primary	PP1 inh confirm	PP5 counter
CCCCN1CN2CCc3ccccc3C2CS1(=O)=O (stereo not drawn)	.	.	.	2	0	.	.	.
O=C(C[n+]1ccc(C(=O)N/N=C/c2ccc(OCc3ccccc3)cc2)cc1)c1ccccc1	-4	6	5	-5	-1	2	.	.
CCCCN1CC(COCc2ccccc2)Oc2cccc(Oc3ccc(F)cc3OC)c2S1(=O)=O (stereo not drawn)	0	.	.	1	1	.	.	.
CCc1ccc2c(CN3CCN(Cc4ccccc4)CC3)cc(=O)oc2c1	3	-2	10	-4	1	1	.	.
CCOc1ccccc1C(=O)OCC(=O)Nc1cccc(S(=O)(=O)NC2=NCCCCC2)c1	1	.	.	-10	0	.	.	.
COc1cc(/C=C2\SC(=Nc3ccccc3)N(CCc3c[nH]c4ccccc34)C2=O)ccc1OC(C)C(=O)O (stereo not drawn)	-1	18*	17	-4	0	1	12	0
CCCOc1ccc(N)cc1N	-8	16*	2	-4	0	11*	-3	24*
CCCCn1c2nc3ccccc3nc2c2c(=O)n(CCC)cnc21	-2	-2	1	8	0	0	.	.
COc1cc(OC)cc(C(C)c2ccc(-c3ccccc3)cc2)c1 (stereo not drawn)	.	.	.	-2	.	.	.	.
O=C(Nc1nnc(C2=COCCO2)o1)c1ccc(Cl)cc1	-2	5	-1	-3	0	2	.	.
O=C(/C=C/c1ccco1)Nc1nc(-c2ccccn2)cs1	1	32*	-7	-10	-1	2	40*	-2
COC(=O)[C@]12C[C@H](CC(=O)N3CCCCC3)C(=O)N(Cc3ccc(Cl)cc3Cl)C1=C[C@H](C(C)C)O[C@@H]2C1CC1	.	.	.	-4	1	.	.	.
CCN(CC)CCCN=Cc1c(-c2ccccc2)[nH]n(-c2nc3ccccc3s2)c1=O	1	30*	-1	2	0	3	5	-1
O=S1(=O)CC2c3ccc(F)cc3CN2CN1C1CCCC1 (stereo not drawn)	.	.	.	3	0	.	.	.
Cc1ccc(-n2c(O)c(/C=N/Nc3ccc(S(=O)(=O)N4CCOCC4)cc3[N+](=O)[O-])c3ccccc3c2=O)c(C)c1	-4	18*	5	2	4	2	18*	5
Cc1ccc(CNC(=O)c2ccc(N3CCC4(CC3)CC(c3ccccc3)=NO4)c(NC(=O)c3cccc(C)c3)c2)cc1	1	0	-23	6	0	2	.	.
Cc1cc(C)cc(OCC(=O)Nc2ccc(N3CCCC3)cc2)c1	.	19*	4	.	.	0	-9	-2
O=C(N=Nc1c(O)[nH]c2ccccc12)c1cc(-c2cccs2)[nH]n1	-1	18*	-1	-34	0	4	24*	3
COc1ccc(/C=C2\SC(=O)N(CCC(=O)Nc3ccc(S(=O)(=O)Nc4nccs4)cc3)C2=O)cc1	-2	21*	6	-8	1	4	10	1
CCOC(=O)Nc1ccc2c(COC(=O)c3ccccc3O)cc(=O)oc2c1	0	4	-3	9	5	0	.	.
O=C(Nc1nnc(-c2ccc3c(c2)CCCC3)o1)C1COc2ccccc2O1 (stereo not drawn)	0	38*	0	3	1	1	37*	1
COc1ccc2nc(C)c3c(c2c1)OC(C)C3 (stereo not drawn)	0	0	-2	1	3	3	.	.
O=[N+]([O-])c1cc(Cl)cc(/C=N/NC(=S)Nc2ccc(S(=O)(=O)N3CCOCC3)cc2)c1O	-3	19*	-10	-6	0	3	19*	0
CSc1nc(-c2ccc(F)cc2)cc(=O)[nH]1	-1	0	-5	1	0	-1	.	.
Clc1ccc(-c2csc(NCC3CCCO3)n2)cc1 (stereo not drawn)	-4	.	.	3	1	.	.	.
